Measured values as given in PubChem BioAssay AID504332 (National Center for Advancing Translational Sciences (NCATS), 2011).
Hit rate of the full screen: of about 350,000 compounds, about 31,000 (8.9%) were called active. A call without a number means that no potency is given here. Not shown: some 15% with an inconclusive outcome. Only a selection was taken, and actives are over-represented in it overall. A number with no mark means an inactive call. Calls follow the shape of the dose curve; as a rule, active = well fitted inhibition curve with a large enough effect; inconclusive = small, poorly fitted or top-dose-only effect; inactive = no such curve, though single readings can be large or run the other way.
Also: nearly all actives have a fitted effect of over 75% in size.
Potency is read from the fitted curve at half-maximal effect.

What follows are compounds tested against Histone-lysine N-methyltransferase EHMT2 (Homo sapiens) (UniProt Q96KQ7) (assay: qHTS Assay for Inhibitors of Histone Lysine Methyltransferase G9a). Conditions: G9a H3K9 monomethylation, AlphaScreen, 2 h; series mostly up to 59 µM.
Histone-lysine N-methyltransferase EHMT2 (Homo sapiens), sequence (Q96KQ7 913-1193 limits assumed): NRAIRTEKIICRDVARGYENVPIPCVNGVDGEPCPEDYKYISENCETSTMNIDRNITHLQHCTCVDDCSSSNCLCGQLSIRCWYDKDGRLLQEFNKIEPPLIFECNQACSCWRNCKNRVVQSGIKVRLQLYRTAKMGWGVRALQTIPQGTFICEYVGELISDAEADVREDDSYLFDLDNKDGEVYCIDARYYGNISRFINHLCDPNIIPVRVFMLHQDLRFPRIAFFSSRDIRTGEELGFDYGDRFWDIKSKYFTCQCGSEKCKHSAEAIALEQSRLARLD
Outline: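 Chemiluminescent proximity detection of H3K9 monomethylation, read after 10 min bead incubation in the dark. Reaction: 20 nM G9a, 500 nM biotin-H3K9 peptide, 20 uM SAM cofactor, 2 h, room temperature, following 15 min enzyme-compound preincubation.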
In the case of CCOc1cc2[nH]c(=S)n(Cc3ccc(C(=O)N4CCN(C)CC4)cc3)c(=O)c2cc1OCC, the activity, negative = inhibition is reported as 4.55% [at 102 µM].
With CC1CCN(C(=S)c2cccc(O)c2)CC1 the Potency was 14.1 µM (active).
For O=C(CCCN1CCc2[nH]c3ccc(F)cc3c2C1)c1ccc(F)cc1, the Potency was 50.1 µM (active).
With CCCn1ccc2c(OCC(=O)NCc3ccc(F)cc3)cccc2c1=O the Potency was “inactive”.
CCN(CC)CCn1c(=S)[nH]c2ncccc2c1=O was tested, and the Potency was 15.8 µM (active).
O=C(COc1coc(CN2CCN(c3ccccc3)CC2)cc1=O)Nc1ccccc1F was tested, and the Potency was “inactive”.
With CC(=O)N1CCc2cc(S(=O)(=O)NC(Cc3ccccc3)C(=O)NCc3ccc(C)cc3)ccc21 (configuration not stated) the Potency was “inactive”.
In the case of Cc1ccccc1N1CC(C(=O)Nc2ccc3c(c2)OCO3)CC1=O (configuration not stated), the Potency is reported as “inactive”.
COc1cccc(C(=O)CC(=O)C(=O)Nc2ccc([N+](=O)[O-])cc2C)c1 showed an activity, negative = inhibition of -37.1% [at 102 µM].
For Cc1ccc2c(c1)N(CC(=O)NCCc1ccc(Cl)cc1)C(=O)c1cccnc1O2, the Potency was “inactive”.
For Cc1ccc2nc(COc3cccc(NC(=O)c4ccccc4Cl)c3)cc(=O)n2c1, the Potency was “inactive”.
Cc1ccc(C)c(CN2C(=O)c3ccccc3S(=O)c3ccc(C(=O)N4CCOCC4)cc32)c1 (configuration not stated) was tested, and the Potency was “inactive”.
With CC(=O)Nc1c(C)nn(-c2ccccc2)c1N1CCC(C(=O)Nc2cc(Cl)ccc2C)CC1 the Potency was “inactive”.
With Cc1ccc(-c2nc3ccccn3c2Nc2c(C)cccc2C)o1 the Potency was 12.6 µM (active).
For CSc1ccc(CCNC(=O)c2cc(C)nc3c2c(C)nn3-c2cccc(F)c2)cc1, the Potency was “inactive”.
With COc1cccc(-c2cc(C(=O)N/N=C/c3ccc(OC)c(COC(C)=O)c3)c3ccccc3n2)c1 the Potency was “inactive”.
COc1cc(OC)c(C(=S)N2CCCC2)cc1OC was tested, and the activity, negative = inhibition was 10.9% [at 0.501 µM].
In the case of COC(=O)c1ccc(NC(=O)c2cnn(-c3ccc(Cl)cc3)c2C2CCN(C(=O)OC(C)(C)C)CC2)cc1, the Potency is reported as “inactive”.
For CCN(C(=O)COc1ccc(C(=O)c2ccccc2)cc1)c1ccccc1, the Potency was “inactive”.
With Cc1cc(NC(=O)CSc2ncc(C(=O)Nc3ccc(Cl)cc3)c(=O)n2C)no1 the Potency was “inactive”.
With Cc1ccc(CNC(=O)CCc2c(C)nn(-c3ccc(N4CCCC4)nn3)c2C)cc1 the Potency was “inactive”.
COc1ccc2[nH]c(C(=O)N/N=C/c3cc(OC)c(OC)c(OC)c3)cc2c1 gave an activity, negative = inhibition of 10.8% [at 102 µM].
In the case of COCCn1nnnc1C(c1ccccc1Cl)N1CCN(c2ccccc2OC)CC1 (configuration not stated), the Potency is reported as “inactive”.
With NS(=O)(=O)c1ccc(NC(=O)C(=O)Nc2ccc3nc4n(c(=O)c3c2)CCCCC4)cc1 the Potency was “inactive”.
In the case of CCOC(=O)CNC(=O)CSc1nnc(COc2ccc(Cl)cc2)n1CC, the Potency is reported as 20 µM (active).
CC(C)N(C(=O)CN1CCN(S(=O)(=O)c2ccc(Br)s2)CC1)C(C)C showed an activity, negative = inhibition of 17.1% [at 2.33 µM].
Cc1nc(-c2ccccc2)sc1-c1nc(-c2ccccc2)ncc1S(=O)(=O)c1ccccc1 was tested, and the Potency was “inactive”.
For C=CCn1c(-c2ccccc2OCC)n[nH]c1=S, the Potency was 7.08 µM (active).
In the case of N#Cc1nc(/C=C/c2ccc(F)cc2)oc1NCc1ccc(F)cc1, the Potency is reported as “inactive”.
Cc1nc2cnc(Nc3ccccc3)nc2n(C[C@H]2CCCO2)c1=O gave an activity, negative = inhibition of 8.09% [at 0.501 µM].
CCCCn1c(N)c(N(CC(C)C)C(=O)C2CSC3(C)CCC(=O)N23)c(=O)[nH]c1=O (configuration not stated) was tested, and the Potency was 50.1 µM (active).
COc1ccc(/C=C/C(=O)NC(=S)N2CCCC(C(N)=O)C2)cc1 (configuration not stated) was tested, and the Potency was 79.4 µM (active).
In the case of CCc1cccc(-n2nnc(-c3nsc(NC(=O)c4ccc(C)cc4)n3)c2C)c1, the Potency is reported as “inactive”.
O=P(O)(CP(=O)(c1ccccc1)c1ccccc1)c1ccccc1O was tested, and the Potency was 50.1 µM (active).
O=C(Nc1ccc2c(c1)OCO2)c1ccc(N2C(=O)c3ccccc3C2=O)cc1 was tested, and the Potency was “inactive”.
In the case of CCc1ccc(C(=O)NNC(=O)C2CCN(c3ncnc4sc(C)c(C)c34)CC2)cc1, the Potency is reported as “inactive”.
In the case of CCC(=O)N1CCc2cc(S(=O)(=O)NCCC(=O)Nc3cccc(C)c3C)ccc21, the Potency is reported as “inactive”.
For Cc1ccc(OCCCCN2CCCCC2)c(Br)c1, the Potency was 11.2 µM (active).
In the case of O=C1NC(c2ccccc2)Oc2ccccc21 (configuration not stated), the Potency is reported as “inactive”.
For O=c1cc(CN2CCN(S(=O)(=O)/C=C/c3ccccc3)CC2)c2ccc(O)cc2o1, the Potency was “inactive”.
With CCCN(CCC)CCCNC(=O)Cn1ncc2c3ccccc3n(Cc3ccccc3)c2c1=O the Potency was “inactive”.
With O=C(c1cccs1)N1CCN(C(=O)N2CCOCC2)CC1 the Potency was “inactive”.
For O=C(NCCCN1CCOCC1)c1cc(-c2ccccc2F)no1, the Potency was “inactive”.
COc1ccc(C)cc1NC(=O)CCS(=O)(=O)c1cccc2nonc12 showed an activity, negative = inhibition of -1.53% [at 102 µM].
In the case of COc1cccc(-n2cc3c(c2-c2ccccc2)c(=O)n(C)c(=O)n3C)c1, the Potency is reported as 25.1 µM (active).
In the case of O=C(COC(=O)CNS(=O)(=O)c1ccc(F)c(F)c1F)NC1CCCC1, the Potency is reported as “inactive”.
With CCSc1nc(C)c(CCOc2cccc(C)c2)c(=O)[nH]1 the Potency was “inactive”.
Work on CCOC(=O)[C@H]1[C@H]2COc3ccc(Cl)cc3[C@@H]2N2C(=O)c3cc(C)ccc3NC(=O)[C@@]12C yielded an activity, negative = inhibition of 28% [at 2.33 µM].
In the case of N#Cc1c(-c2ccc(Cl)cc2)c2c([nH]c1=S)CCCC2, the Potency is reported as “inactive”.
For Cc1ccc(Cl)cc1NC(=O)CSc1nccn1C, the Potency was “inactive”.
For COc1cc(NC(=O)c2noc3c2CSc2ccccc2-3)cc(OC)c1OC, the Potency was 1.78 µM (active).
CCc1ccc(NC(=O)CN2CCSc3ccc(S(=O)(=O)N4CCCC4)cc32)cc1 was tested, and the Potency was “inactive”.
O=C(CSc1nc2ccccc2c(=O)n1CCCO)NC1CC1 was tested, and the activity, negative = inhibition was -11.2% [at 2.33 µM].
For CC(=O)Nc1ccc(S(=O)(=O)N2CCN(C3CCCCCCC3)CC2)cc1, the Potency was “inactive”.
With O=S(=O)(c1ccccc1)N1CN(Cc2ccc(F)cc2)c2nc3ccccc3nc21 the Potency was “inactive”.
With CCN1CCN(CC(=O)c2cc(OC)c(OC)c(OC)c2)CC1 the Potency was 39.8 µM (active).
In the case of COCCn1nnnc1C(c1cc2ccc(OC)cc2[nH]c1=O)N1CCc2ccccc2C1 (configuration not stated), the Potency is reported as 5.62 µM (active).
For COc1cc(/C=N/Nc2nn3cnnc3c3ccccc23)cc(OC)c1OC, the Potency was “inactive”.
COc1ccccc1N1CCN(CC(=O)NC(=O)NCc2ccco2)CC1 was tested, and the Potency was “inactive”.
COc1ccccc1NC(=O)C1CCCN1S(=O)(=O)c1ccc(Cl)cc1 (configuration not stated) was tested, and the Potency was “inactive”.
Work on CN(C(=O)CSc1nnc(-c2ccc3c(c2)OCO3)o1)C1CCS(=O)(=O)C1 (configuration not stated) yielded an activity, negative = inhibition of 23.8% [at 12.7 µM].
C=CCN1C(=O)C(Cc2ccc(OCC)cc2)SC1=Nc1ccc(C(=O)O)cc1 (configuration not stated) was tested, and the Potency was “inactive”.
